From PubChem BioAssay AID623868 (Vanderbilt High Throughput Screening Facility, 2012)
Hit rate of the full screen: of about 2,100 compounds, about 760 (36%) were called active. A selection follows. Unmarked numbers belong to inactive results.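 Rule for the calls: active = thallium-flux fluorescence traces judged by eye to show enhanced or reduced glutamate response, manual score 1 or -1, so both directions (some results past the limit were not filed as active); inactive = the rest, including fluorescent or raised-baseline compounds.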

Test: thallium influx changes without GIRK channels – cell-based, HEK-293 rmGlu8, no GIRK, thallium flux, counter-screen for GIRK activator project, confirmation (AID 623868);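 note: extra codes mark interference with 3 for fluorescent and 4 for baseline rise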
Details: thallium flux fluorescence, at 10 µM, actives lie on both sides, codes: 1 enhancer, -1 blocker, 0 none, thallium stimulus containing EC20 glutamate
COc1ccc(CCC(=O)NCc2cnn(C)c2)cc1 showed a manual score of 0.
In the case of CCn1c(O)c(N=NC2=NC(=O)CS2)c2cc(C)ccc21, the manual score was 1 (active).
In the case of Cc1cc(C)c2[nH]c(=S)cc(C)c2c1, the manual score was 1 (active).
For CCCCNC(=S)NC(=O)c1ccc(Cl)cc1Cl, the manual score was 1 (active).
Compound O=c1[nH]c(SCc2ccccc2Cl)nc2c1CCCC2 has a manual score of 0.
For Cc1ccccc1C(=O)NNC(=S)NC(=O)c1ccc(Cl)cc1Cl, the manual score was 1 (active).
With CN(C(=S)NC(=O)CCCOc1ccc(Cl)cc1Cl)c1ccccc1 the manual score was 1 (active).
For Cc1cc(NC(=O)Nc2ccccc2)n(-c2ccccc2)n1, the manual score was 0.
For O=c1cc(CN2CCOCC2)nc(C2CC2)[nH]1, the manual score was 0.
In the case of O=C(NNc1ccccc1Br)C(=O)n1ccc2ccccc21, the manual score was 1 (active).
S=C(Nc1ccccc1)Nc1cc(Cl)ccc1Oc1ccccc1 showed a manual score of 0.
With O=C(CSc1nc2ccc(Cl)cc2[nH]1)Nc1ccc2c(c1)CCC2 the manual score was 0.
For COc1cc(NC(=O)c2ccc(C)cc2)c(OC)cc1NC(=O)CN1CCCCC1, the manual score was 0.
C=CCNC(=S)NNC(=O)COc1ccc(Cl)cc1Cl gave a manual score of 0.5.
Compound N=c1n(CCN2CCCCC2)c2ccccc2n1CC(O)COc1ccccc1 (stereo not given) has a manual score of 0.
With Cc1cccc(NC(=S)NNC(=O)c2csc3c2CCCC3)c1 the manual score was 1 (active).
CCN1CCN(CCCOc2ccc(-c3ccccc3)cc2)CC1 showed a manual score of 0.
For c1ccc(Cc2nnc(-c3ccccc3)o2)cc1, the manual score was 0.
With CCCCNC(=S)NC(=O)c1ccccc1Br the manual score was 1 (active).
In the case of COC(=O)C1=NN(c2ccccc2)C2C(=O)N(c3ccccc3OC)C(=O)C12 (stereo not given), the manual score was 0.
For Cc1ccc(Nc2n[nH]c(C)c2[N+](=O)[O-])cc1C, the manual score was 0.
With CN=C1c2c(-c3ccccc3)c3cc(OC)ccc3n2CCN1C the manual score was 0.
For Cc1ccc(N2C(=S)N=C(Nc3ccccc3C)C23CCOC(C)(C)C3)cc1 (stereo not given), the manual score was 1 (active).
CCN(CC)S(=O)(=O)c1cc(NC(=O)Cn2cnc3ccccc3c2=O)ccc1C showed a manual score of 0.
In the case of CCC1CCCCN1C(=S)NC(=O)c1ccc([N+](=O)[O-])cc1 (stereo not given), the manual score was 1 (active).
In the case of C#CC(CO)N(CCN(Cc1ccccc1)C(C#C)CO)Cc1ccccc1 (stereo not given), the manual score was 0.
For CC1CCCC(NC(=O)Nc2cccs2)C1C (stereo not given), the manual score was 0.
For Cc1oc(-c2ccccc2F)nc1CS(=O)(=O)CC(=O)NCCN(C)C1CCCCC1, the manual score was 0.
Compound Cc1ccc(C2C3=C(NCCN=C3c3ccccc3)C(=O)N2c2ccccc2)cc1 (stereo not given) has a manual score of 0.
With O=C(NNC(=O)c1sccc1-n1cccc1)c1ccc(Cl)cc1 the manual score was 1 (active).
For Cc1ccnc(NC(=S)NC(=O)/C=C/c2ccco2)c1, the manual score was 0.
For CCn1c2ccccc2c2cc(/C=N/n3cn[nH]c3=S)ccc21, the manual score was 1 (active).
For CC(c1ccc(Cl)cc1)n1c(-c2ccc3ccccc3n2)n[nH]c1=S (stereo not given), the manual score was 1 (active).
Work on CCCn1nnc(NC(=O)COc2ccc(C3CCCCC3)cc2)n1 yielded a manual score of 0.
Compound O=C(Nc1nc(-c2cc3ccccc3oc2=O)cs1)c1ccc(Br)o1 has a manual score of 0.
Compound Cc1ccc2cccc(NC(=S)NC(=O)c3ccn(C)n3)c2n1 has a manual score of 0.
In the case of CC(O)c1nc2ccccc2n1C1CCCCC1 (stereo not given), the manual score was 0.
With O=C(NC(=S)Nc1ccccc1N1CCCCC1)c1ccco1 the manual score was 0.
With Cc1ccc(C(=O)N/N=C(/CC(=O)c2cccs2)C(F)(F)F)cc1 the manual score was 1 (active).
In the case of CCC(/C=N/NC(=O)C1COc2ccccc2O1)CC (stereo not given), the manual score was 0.
Compound CCOC(=O)C1=C(C)NC(=O)NC1c1ccc(Br)o1 (stereo not given) has a manual score of 0.
Work on Cc1cc(C)nc(N(C#N)Cc2ccc(Br)cc2)n1 yielded a manual score of 0.
In the case of CNC(=S)N/N=C1\C(=O)c2cccc3cccc1c23, the manual score was 1 (active).
In the case of CCCCN(Cc1ccccc1)S(=O)(=O)c1ccc2[nH]c(=O)oc2c1, the manual score was 0.
For CC(C)CC(=O)Nc1cccc2c1C(=O)N(c1ccccc1)C2=O, the manual score was -1 (active).
Compound CC1CCCCN1CCCn1c(=S)[nH]c2ccccc2c1=O (stereo not given) has a manual score of 0.
In the case of CC(=O)c1sc(NC(=O)c2cc(-c3ccccc3)nn2-c2ccccc2)nc1C, the manual score was 0.
For O=C(Nc1nnc(-c2ccc3c(c2)CCCC3)o1)c1ccccc1Cl, the manual score was 1 (active).
In the case of Cn1c(NC(=O)Cc2ccc(F)cc2)cc(=O)n(C)c1=O, the manual score was 0.
Nc1nc2n(n1)C(c1cccs1)CC(c1ccc(F)cc1)N2 (stereo not given) gave a manual score of 0.
With O=C(NC(=S)Nc1ccccn1)c1cc(-c2ccccc2)nc2ccccc12 the manual score was 1 (active).
In the case of Cc1c(C(=O)NCc2cccnc2)oc2ccc(S(=O)(=O)N3CCC4(CC3)OCCO4)cc12, the manual score was 0.
For CCc1cc(C(=O)NNC(=S)Nc2ccccc2C)cs1, the manual score was 1 (active).
With CCOc1ccc(NC(=O)NC23CC4CC(CC(C4)C2)C3)cc1 the manual score was 0.
For C/C(CC(O)c1ccc2ccccc2n1)=N/O (stereo not given), the manual score was 0.
Compound O=C(NCCCCNC(=O)c1cccnc1)c1cccnc1 has a manual score of 0.
In the case of CCOC(=O)c1c(NC(=O)C2C3C=CC(C3)C2C(=O)O)sc2c1CCC(CC)C2 (stereo not given), the manual score was 0.
CC(C)CCn1c(CN2CCN(Cc3ccccc3)CC2)nc2c1c(=O)[nH]c(=O)n2C gave a manual score of 0.
For CCOC(=O)c1nn(-c2ccc(F)cc2)c(C)c1C(C)=O, the manual score was 0.
For CCN(CC)CCN1C(=O)c2oc3ccccc3c(=O)c2C1c1ccc(C)cc1 (stereo not given), the manual score was 0.
With CC(C)CN1C(=O)/C(=C/c2cccs2)NC1=S the manual score was 1 (active).
O=C(CSc1nnnn1-c1ccc(O)cc1)Nc1cccc(S(=O)(=O)N2CCCC2)c1 showed a manual score of 0.
Work on Cc1ccc(C)c(OCC(O)CN2C(C)CCCC2C)c1 (stereo not given) yielded a manual score of 0.
With Cc1ccc(-c2cc(-c3n[nH]c(=S)o3)c3ccccc3n2)cc1 the manual score was 1 (active).
With Cc1ccc(-n2nnnc2-c2nc3ccccc3s2)cc1 the manual score was 0.
With Cc1ccccc1-n1nnc2c(=O)oc3ccccc3c21 the manual score was -1 (active).
Work on CC1CC2=C(CC1/C=N/NC(N)=S)C(C)(C)CCC2 (stereo not given) yielded a manual score of 0.
With CC(Oc1ccc(Cl)cc1)C(=O)NNC(=S)NC(=O)c1ccco1 (stereo not given) the manual score was 1 (active).
In the case of Cc1ccc(C(=O)NC2(C(F)(F)F)N=C3SCCN3C2=O)cc1 (stereo not given), the manual score was 0.
With CC1CCCCN1Cc1nc2c(c(=O)n(C)c(=O)n2C)n1CCc1ccccc1 (stereo not given) the manual score was 0.
With Cc1cccc(C(=O)NC(=S)NNC(=O)c2ccccc2Cl)c1 the manual score was 1 (active).
With Cc1ccc(CC(=O)N2CCN(c3cccc(C(F)(F)F)c3)CC2)cc1 the manual score was 0.
In the case of CCSc1nc(-c2ccccc2)c(C#N)c(=O)[nH]1, the manual score was -1 (active).
O=C(N1CCCCC1)N1CCN(C(=O)N(c2ccccc2)c2ccccc2)CC1 gave a manual score of 0.
With COC(=O)NC(=S)Nc1ccc(Oc2ccc(Cl)cc2Cl)c(Cl)c1 the manual score was 1 (active).
In the case of COc1cc2cnncc2cc1OC, the manual score was 0.
Work on CCc1ccc(CNCCNCC(C)O)cc1 (stereo not given) yielded a manual score of 0.
Work on COc1ccccc1N(C)S(=O)(=O)c1ccc(C(=O)N(CC(N)=O)C(C)C)cc1 yielded a manual score of 0.
With S=c1[nH]c2cc(Cl)ccc2s1 the manual score was 1 (active).
For Cc1[nH]n(-c2ccccc2)c(=O)c1N=Nc1nccs1, the manual score was 1 (active).
Compound CC1CCN(C(C(=O)Nc2ccc3c(c2)OCO3)c2ccccc2)CC1 (stereo not given) has a manual score of 0.
Compound Cc1nn2c(NCCCN(C)C)c3c(nc2c1-c1ccccc1)CCC3 has a manual score of 0.
In the case of O=C(Nc1nnc(-c2ccc(Cl)cc2)o1)C1=COCCO1, the manual score was 0.5.
Compound CCN(CC)c1ccc(/C=C2/C(=O)c3ccc(C(=O)O)cc3C2=O)cc1 has a manual score of 3.
Compound CCN(C(=O)COc1cc(=O)n(CC)c2ccccc12)c1cc(Cl)ccc1OC has a manual score of 0.
For Fc1cccc2sc(Nc3nnc(-c4ccco4)o3)nc12, the manual score was 1 (active).
For CCCCOc1cccc(OCCCC)c1C(=O)Nc1cc(C)on1, the manual score was 0.
COc1ccc(C(=O)NC(=S)NC(C)C)cc1Br showed a manual score of 0.5.
With CCOC(=O)c1cnn2c1[nH]c(=O)c1ccccc12 the manual score was 1 (active).
With CSc1ccccc1NC(=O)Nc1ccccc1 the manual score was 0.
COc1ccc(S(=O)(=O)N(CC(=O)N2CCN(c3ccccc3)CC2)c2ccccc2)cc1 gave a manual score of 0.
COc1ccc(N(CC(=O)NCCSc2ccccn2)S(C)(=O)=O)cc1Cl gave a manual score of 0.
In the case of CSCSC1=C(C#N)C(c2ccc(Cl)cc2)C(C(C)=O)=C(C)N1 (stereo not given), the manual score was 0.
For Cc1c(NC(=S)NC(NC(=O)CC(C)C)C(Cl)(Cl)Cl)c(=O)n(-c2ccccc2)n1C (stereo not given), the manual score was 0.
With O=C(N/N=C/c1ccc(Sc2ccccn2)o1)c1cc2ccccc2cc1O the manual score was 1 (active).
Compound CCCCCCCC1CC(CSC(=N)N)OC1=O (stereo not given) has a manual score of 0.
Compound CC(=O)c1ccc(OC(=O)N(c2ccccc2)c2ccccc2)cc1 has a manual score of 0.
In the case of CCc1ccc(Nc2nc3ccccc3c(=O)s2)cc1, the manual score was 1 (active).
In the case of O=C(Cc1ccccc1)Nc1nc(=O)c2ccccc2s1, the manual score was 1 (active).
In the case of O=C(c1cnn2c(C(F)(F)F)cc(-c3cccs3)nc12)N1CCN(Cc2ccccc2)CC1, the manual score was 0.
For S=C(Nc1ccccc1Oc1ccccc1)Nc1cccc(Cl)c1Cl, the manual score was 1 (active).
C/C(=N\NC(N)=S)c1ccc(Cl)s1 showed a manual score of 0.5.
In the case of CN1C(=O)C2(C(C#N)=C(N)N(c3cc(Cl)cc(Cl)c3)C3=C2C(=O)CCC3)c2ccccc21 (stereo not given), the manual score was -1 (active).
With COc1ccc(C(=O)NC(=S)NCCO)cc1Br the manual score was 1 (active).
For Cn1ncc2cc(NC(=S)NC(=O)c3ccccc3)ccc21, the manual score was 1 (active).
